Screening data as filed in PubChem.
IL-1B inflam inh: inflammasome signaling inhibition, IL-1 beta readout; THP-1 LPS/ATP IL-1B secretion, AlphaLISA, 16 h; stronger effect = lower value; activity change, % at 57.5 µM; actives 4.7% (n = 360,000); in the data active = activity change below about -50%; inconclusive = mostly about -30% to -49%
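THP-1 cells pretreated 1 hr with compounds (up to 57.5 uM final), then stimulated with LPS (250 ng/mL final) plus ATP (1.25 mM final); secreted IL-1B measured by AlphaLISA after 16 hr, decreased signal indicating inhibition.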
HT1080NT lethal: kills 2HG-producing HT-1080-NT fibrosarcoma cells; HT-1080-NT fibrosarcoma viability, CellTiter-Glo ATP luminescence, 48 h; Potency, µM (titrated, usually from 46.1 µM), for the others: at the highest dose activity, negative = less viability, actives largely listed as cytotoxic; actives 1.6% (n = 360,000);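 note: NT is the 2HG producing partner of a matched IDH1 knockdown line; potency is the fitted concentration of half-maximal effect; 0% = DMSO-treated cells and -100% = media-only wells without cells; nearly all actives have a fitted effect of over 55% in size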
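HT-1080-NT; 750 cells/well; 5% FBS RPMI; 48 h compound, 37 degrees C; CellTiter-Glo luminescence; curve fitting and curve-class assignment.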
HT1080 IDH1KD tx: toxicity to HT-1080 IDH1 knockdown cells (counter line). HT-1080 IDH1 knockdown viability, ATP luminescence, 48 h. Potency, µM (doses to about 46.1 µM), without a hit: top-dose activity, negative = toxicity, hits mostly cytotoxic. actives 2% (n = 360,000). AID 686971;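 note: potency is the fitted concentration of half-maximal effect; 0% = DMSO wells and -100% = cell-free medium wells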
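Knockdown cells (IDH1KD HT-1080) received compounds 2 h after plating at 750 cells/well and were kept 48 h at 37 °C in 5% FBS RPMI. A CellTiter-Glo luminescence read gave % activity for curve fitting.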
TDP1 cell CPT: DT40-hTDP1 cell growth loss with CPT; actives 12% (n = 420,000); Potency, µM (top dose mostly 46.2 µM), for inactives: at the highest dose activity change, negative = growth inhibition, most hits filed as inhibitors; chicken DT40 Tdp1-/-;hTDP1 cells + 20 nM CPT, ATP luminescence, 48 h; AID 686979; note: potency is the fitted concentration of half-maximal effect; nearly all actives have a fitted effect of over 55% in size
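Chicken DT40 Tdp1-/- cells complemented with human TDP1, 400 cells/well, exposed to compounds plus 20 nM camptothecin for at least 48 h at 37 C; viability read as ATP content by CellTiter-Glo luminescence.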
DT40 TDP1 no CPT: qHTS for Inhibitors of human tyrosyl-DNA phosphodiesterase 1 (TDP1): qHTS in cells in absence of CPT; DT40 Tdp1-/- hTDP1 cells, no CPT, ATP luminescence, 48 h; Potency, µM (titrated, usually from 46.2 µM), without a hit: top-dose activity change, negative = growth inhibition, usual class: inhibitors; actives 15% (n = 420,000); AID 686978, 2013; note: potency is the fitted concentration of half-maximal effect; nearly all actives have a fitted effect of over 55% in size
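Cells were dispensed at 400 per well, compounds added by pin tool, plates incubated ≥48 hr at 37 °C, then CellTiter-Glo added for 30 min at room temperature before luminescence reading. Line: DT40 Tdp1-/- complemented with hTDP1; camptothecin omitted.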
* marks the source's active call; other numbers are inactive results; ? = inconclusive; . = no result shown. Rows were chosen to be rich in hits. Some 19% of all compounds tested hit in one or more screens of this group. Unless noted, calls come from the whole dose curve; as a rule, active = well fitted curve in the direction sought with a large enough effect; inconclusive = small, poorly fitted or top-dose-only effect, or another doubt; inactive = no such curve, though single readings can be large; an effect the other way counts as inactive or inconclusive. Unless noted, % is set by controls: 0 for no effect and ±100 for the full control effect.

SMILES	IL-1B inflam inh	HT1080NT lethal	HT1080 IDH1KD tx	TDP1 cell CPT	DT40 TDP1 no CPT
CCN1CCN(C(c2cccc(F)c2)c2c(O)cc(C)n(Cc3ccco3)c2=O)CC1 (stereo not drawn)	.	.	.	7.8%	4.3%
O=C(CSc1ccc(F)cc1)NC(=O)NCc1ccccc1	18.8	4.6%	-13.7%	1.0%	-14.7%
COc1ccc(-c2nnc3ccc(SCC(=O)N4CCCCCC4)nn23)cc1OC	-64.7*	-3.0%	-1.6%	-29.4%	?
COc1ccc(NCc2ccccc2[N+](=O)[O-])cc1OC	-1.3	-5.0%	0.6%	16.4µM*	16.4µM*
CCOC(=O)c1cccc(NC(=O)CC2C(=O)N(c3ccc(OC)cc3)C(=O)N2C2CCCC2)c1 (stereo not drawn)	.	.	.	23.1µM*	23.1µM*
CCCCCCCCN1C(=O)[C@H](CC(=O)NCc2cccc3ccccc23)C[C@@]2(C(=O)OCC)CCCC=C12	-17.3	?	?	?	16.4µM*
COc1cc2c(cc1OC)C(CNC(=O)C=Cc1cc(OC)c(OC)c(OC)c1)C2 (stereo not drawn)	-13.4	-7.0%	0.8%	?	18.4µM*
Clc1ccc(Nc2ncnc3ccc(Br)cc23)cc1	-9.0	?	?	10.3µM*	14.6µM*
COC(=O)[C@@]12CCCCN1[C@H](c1ccc(-c3ccc(C(C)=O)cc3)cc1)[C@H]1C(=O)N(C)C(=O)[C@H]12	-8.4	4.0%	9.5%	11.6µM*	14.6µM*
CCc1ccc(C=O)cc1	.	.	.	0.1%	0.4%
Cc1ccc(C2=CC(c3cccs3)n3nnnc3N2)cc1 (stereo not drawn)	10.0	-5.9%	1.4%	?	0.7%
COc1ccc(NC(=O)CNc2cc(S(=O)(=O)N3CCOCC3)ccc2NCC2CCCO2)cc1 (stereo not drawn)	-3.0	9.3%	-1.0%	?	?
Cc1ccc(S(=O)(=O)CCOC(=O)CNC(=O)OCc2ccccc2)cc1	?	-9.4%	-16.2%	0.6%	-28.7%
COc1ccc(CCNc2oc(COc3ccc(Br)cc3)nc2C#N)cc1OC	-0.6	-12.9%	-19.4%	18.4µM*	20.6µM*
Cc1ccc(NC(=O)c2cc3cc(OC(F)(F)F)ccc3[nH]2)cc1	?	10.2%	14.4%	-1.8%	-26.2%
CC(C)c1ccc(N(C(=O)CNC(=O)c2ccco2)C(C(=O)NC2CCCC2)c2ccncc2)cc1 (stereo not drawn)	-12.0	-4.0%	-0.7%	2.3%	-8.7%
CC1CCCCC1NC(=O)CSc1nnc(-c2ccco2)n1N (stereo not drawn)	5.7	10.2%	7.3%	-3.9%	8.6%
COc1ccc2c(c1)N(C[C@H](C)CN(C)C)c1ccccc1S2	?	23.1µM*	20.6µM*	?	?
O=S(=O)(c1ccccc1)n1nc(-c2ccco2)nc1NCc1ccccc1	.	.	.	?	-21.8%
N#Cc1c(C(F)(F)F)cc(=O)n2c1[nH]c1ccccc12	-73.6*	4.61µM*	25.9µM*	13µM*	14.6µM*
CC(=O)Nc1ccc(S(=O)(=O)NCc2nc(-c3ccccc3C)no2)cc1	3.1	-0.4%	-1.1%	-19.0%	-2.1%
COc1ccc(CNC(=O)C[C@@H]2C[C@H]3c4cc(NC(=O)C5CCC5)ccc4O[C@H]3[C@@H](CO)O2)cc1	15.6	-0.6%	5.6%	-13.0%	?
O=C(O)c1ccccc1-c1ccc(/C=c2\sc3nc4cc(Br)cnc4n3c2=O)o1	-3.4	5.4%	-0.8%	16.4µM*	18.4µM*
O=C(Nc1ccccc1)N1CCC(c2ccccc2)C1 (stereo not drawn)	-17.0	0.2%	1.8%	0.0%	0.3%
CCOc1ccc2nc(N(CCN(C)C)C(=O)c3ccc4c(c3)CCCC4)sc2c1	-64.7*	-10.8%	-9.1%	?	?
SMILES	IL-1B inflam inh	HT1080NT lethal	HT1080 IDH1KD tx	TDP1 cell CPT	DT40 TDP1 no CPT
CCOc1ccc(Cl)cc1-c1cc(C(=O)NC2CCCCC2)[nH]n1	-9.6	?	0.1%	18.4µM*	16.4µM*
COc1ccc(-c2nc3c(C#N)c[nH]n3c2NC2CCCCC2)cc1	.	.	.	16.4µM*	16.4µM*
C/C(=N\OCC(=O)N/N=C/c1ccc(C)cc1O)c1cccs1	103.9	-17.9%	-0.4%	4.61µM*	4.11µM*
COc1ccc(O)c(C(=O)c2cc(C(=O)NCCc3ccccc3)c(=O)n(CCc3ccccc3)c2)c1	-13.9	2.7%	1.3%	18.4µM*	14.6µM*
COc1ccc(CN2C[C@H]3CCCN3c3cc(Br)ccc3S2(=O)=O)cc1	89.7	?	2.59µM*	2.06µM*	0.92µM*
COC(=O)/C=C1/SC(=NC(=O)c2ccc(F)cc2)NC1=O	.	15.7%	?	-6.0%	?
COc1ccccc1NC(=O)c1c(NCc2ccc(C)o2)sc2c1CCCCC2	.	.	.	5.8µM*	6.51µM*
CCOC1CCCc2oc(-c3ccc(OC)cc3)c(C#CCCO)c21 (stereo not drawn)	.	-19.0%	?	?	16.4µM*
O=C(Cn1cnc2ccccc2c1=O)N1CCN(Cc2ccc3c(c2)OCO3)CC1	-6.9	-2.9%	-2.0%	-11.2%	-26.0%
Cc1ccc(NS(=O)(=O)c2ccc(OCC(=O)NCc3ccccn3)cc2)cc1	11.2	0.0%	2.0%	3.66µM*	4.61µM*
COc1ccc(NC(=O)N2CC3(CCN(S(C)(=O)=O)CC3)C2)cc1	.	.	.	-2.3%	-11.3%
CCOC(=O)C1=C[C@@H](CC)N(S(=O)(=O)c2ccc(C)cc2)[C@H]1c1cccc(Cl)c1	2.3	-8.4%	?	?	20.6µM*
O=C1c2cccc3c([N+](=O)[O-])ccc(c23)C(=O)N1c1nccs1	-107.1*	8.91µM*	2.24µM*	3.26µM*	3.26µM*
CC(=O)N1CCN(c2ccc(NC(=O)C(C)Oc3ccc(Cl)cc3Cl)cc2)CC1 (stereo not drawn)	-15.7	0.8%	1.5%	?	20.6µM*
O=C(O)CCCC(=O)Nc1ccc(C(=O)NCc2cccnc2)cc1	2.3	4.1%	4.9%	-4.2%	-6.0%
CCCOc1ccc(N2C(=O)CC(SC(=N)N3N=C(c4ccccc4)CC3c3ccccc3)C2=O)cc1 (stereo not drawn)	0.0	11.1%	-0.6%	18.4µM*	18.4µM*
COc1cc(C#Cc2c(-c3ccccc3)n(C)c3ccccc23)cc(OC)c1	13.5	-5.4%	-0.1%	?	?
